The source of these data is PubChem BioAssay (NCATS).

Test [1] deals with Ubiquitin carboxyl-terminal hydrolase 1 (Homo sapiens) (UniProt O94782). In words: Inhibitors of USP1/UAF1: Pilot qHTS (AID 504865). Further: nearly all actives have a fitted effect of over 35% in size. Further: potency means the concentration at half of the fitted maximal effect. Summed up: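 USP1/UAF1 complex at 1 nM preincubated 15 min at room temperature with compound, then Ub-Rho substrate added at 150 nM final. Fluorescence (480/540 nm) read kinetically in 50 mM HEPES pH 7.8, 0.5 mM EDTA, 1 mM TCEP, 0.1 mg/ml BSA, 0.01% Tween-20.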
Chain of Ubiquitin carboxyl-terminal hydrolase 1 (Homo sapiens) (O94782 whole entry, looked up): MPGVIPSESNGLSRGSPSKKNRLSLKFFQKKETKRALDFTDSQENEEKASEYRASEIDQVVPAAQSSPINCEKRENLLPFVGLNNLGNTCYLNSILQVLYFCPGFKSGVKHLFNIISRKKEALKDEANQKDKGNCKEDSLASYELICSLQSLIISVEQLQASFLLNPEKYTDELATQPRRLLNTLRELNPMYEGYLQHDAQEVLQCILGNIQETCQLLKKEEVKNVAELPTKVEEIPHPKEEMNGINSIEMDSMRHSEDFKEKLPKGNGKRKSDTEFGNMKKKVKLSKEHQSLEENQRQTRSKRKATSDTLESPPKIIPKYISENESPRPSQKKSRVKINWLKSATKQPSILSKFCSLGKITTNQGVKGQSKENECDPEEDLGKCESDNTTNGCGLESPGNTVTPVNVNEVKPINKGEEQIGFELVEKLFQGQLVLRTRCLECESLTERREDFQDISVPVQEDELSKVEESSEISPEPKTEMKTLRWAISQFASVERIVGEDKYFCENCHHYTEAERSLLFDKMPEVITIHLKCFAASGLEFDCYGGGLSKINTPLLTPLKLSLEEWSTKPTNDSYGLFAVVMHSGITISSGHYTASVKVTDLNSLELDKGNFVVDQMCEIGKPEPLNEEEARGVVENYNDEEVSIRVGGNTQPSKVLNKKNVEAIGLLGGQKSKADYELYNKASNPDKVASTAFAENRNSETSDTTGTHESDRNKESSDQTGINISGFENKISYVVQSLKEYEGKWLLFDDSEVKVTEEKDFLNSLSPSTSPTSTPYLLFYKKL
In general terms: qHTS replaces the single test concentration by a dilution series.

Test [2] deals with Thyrotropin-releasing hormone receptor (Homo sapiens) (UniProt P34981). In words: qHTS for Small Molecule Agonists and Allosteric Enhancers of Human TRH Receptor: Validation Screen for Agonists (AID 493127;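 active means calcium activation more than 3 SD above the typical response in the agonist read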). Particulars: TRH receptor agonist cell assay; at 2 µM; stronger effect = higher value. Summed up:
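TRHR cells loaded with fluo-8 calcium dye; FDSS kinetic fluorescence (Ex 480/Em 530) read at 1 s/cycle after 23 nL compound addition. Agonist-mode calcium response recorded before the 10 nM TRH (EC20) addition.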

The target in test [3] is Galactokinase (Homo sapiens) (UniProt P51570). In words: qHTS Validation Assay for Inhibitors of Human Galactokinase (GALK) (AID 493189). In short, it runs like this: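 GALK (5 nM) with 35 uM ATP and 100 uM galactose in HEPES pH 8.0 with MgCl2, NaCl, DTT and BSA. Reaction ran 1 h at room temperature. Residual ATP read by Kinase-Glo Plus luminescence.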
Chain of Galactokinase (Homo sapiens) (P51570 whole entry, looked up): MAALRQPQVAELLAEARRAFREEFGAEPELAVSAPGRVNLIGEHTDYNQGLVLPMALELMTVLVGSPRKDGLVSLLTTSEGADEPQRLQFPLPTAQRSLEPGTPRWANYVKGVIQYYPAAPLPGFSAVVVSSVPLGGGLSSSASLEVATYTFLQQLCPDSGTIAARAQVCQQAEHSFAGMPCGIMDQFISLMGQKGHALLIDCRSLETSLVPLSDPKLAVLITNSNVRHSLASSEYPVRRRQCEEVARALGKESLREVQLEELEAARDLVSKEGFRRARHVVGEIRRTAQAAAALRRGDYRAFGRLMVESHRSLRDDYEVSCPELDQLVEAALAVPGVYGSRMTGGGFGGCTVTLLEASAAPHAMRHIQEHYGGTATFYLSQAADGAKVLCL
Test [4] in a line: Validation screen for small molecules that induce DNA re-replication in SW480 colon adenocarcinoma cells (AID 504364). Summed up:
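SW480 cells (250/well) exposed 48 h at 37 C, 5% CO2, then Hoechst-stained 40 min. Nuclear DNA content imaged by fluorescence scanning (405 nm excitation, 500-530 nm emission); re-replication scored as increased nuclei with elevated intensity.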

Test [5] in a line: Nrf2 qHTS screen for inhibitors: Validation (AID 493153; active means well fitted inhibition curve with a large enough effect in the main read-out, with a control signal flat, not every such curve was filed as active). Particulars: Potency: luciferase luminescence; viability change: measured here: cytotoxicity max response. In short, it runs like this: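 A549 cells carrying ARE-firefly luciferase reporter, 5000 cells/well in 5% FBS OPTI-MEM, treated with compound over a concentration series for 18-24 h at 37 C. Luciferase luminescence gave Nrf2 activity; CellTiter-Fluor fluorescence gave viability.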

A short description of test [6]: qHTS for Inhibitors of Cell Surface uPA Generation: Validation Assay (AID 493164). In short, it runs like this: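 RAW 264.7 cells (4000/well) were plated overnight, then exposed for 18 h at 37 C, 5% CO2 to compounds in a 7-point 1:5 titration (2.45 nM–38.3 uM final). Intracellular ATP was read by ATP-Lite luminescence.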
Test [7] concerns the target Peptidyl-prolyl cis-trans isomerase NIMA-interacting 1 (Homo sapiens) (UniProt Q13526). In words: qHTS Validation Assay to Find Inhibitors of Pin1 (AID 504536; active means well fitted inhibition curve with a large enough effect in the polarisation, with a control signal flat, not every such curve was filed as active; the % refers to the polarisation). Summed up: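 Fluorescence polarization competition: compounds (titration) displace HiFluor-488-labeled Pin1-1b peptide from Pin1 (0.3 uM final) in pH 7.5 HEPES buffer with DTT, 10 min at room temperature; %Activity normalized to no-enzyme wells, curves fitted.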

In test [8] the target is Phosphoglycerate kinase, glycosomal (Trypanosoma brucei brucei) (UniProt P07378). In words: qHTS Validation Assay to Find Inhibitors of Phosphoglycerate Kinase (AID 504547). Summed up:
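Inhibition of the enzyme is judged by a Kinase-Glo Plus luminescent signal following a one-hour incubation at room temperature. Because 1,3-BPG is unstable, it is made in situ by GAPDH at 100nM final; no-PGK wells define the baseline.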

For test [9], the target named is phosphoglycerate mutase (Leishmania major) (UniProt Q4Q090). The experiment in a line: qHTS Validation Assay to Find Inhibitors of Phosphoglycerate Mutase (AID 504548).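 Further: end-point luminescence from Kinase-GloPlus after the PGAM reaction; series mostly up to about 58 µM.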 In short, it runs like this: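 L. major PGAM (1.25nM final) was added to substrate buffer and pinned compound, incubated 45 minutes at room temperature, then Kinase-GloPlus added; luminescence read after 10 minutes. Buffer: 100 mM TEA pH 7.6, 5 mM MgCl2, 0.01% Tween-20.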
Chain of phosphoglycerate mutase (Leishmania major) (Q4Q090 1-553): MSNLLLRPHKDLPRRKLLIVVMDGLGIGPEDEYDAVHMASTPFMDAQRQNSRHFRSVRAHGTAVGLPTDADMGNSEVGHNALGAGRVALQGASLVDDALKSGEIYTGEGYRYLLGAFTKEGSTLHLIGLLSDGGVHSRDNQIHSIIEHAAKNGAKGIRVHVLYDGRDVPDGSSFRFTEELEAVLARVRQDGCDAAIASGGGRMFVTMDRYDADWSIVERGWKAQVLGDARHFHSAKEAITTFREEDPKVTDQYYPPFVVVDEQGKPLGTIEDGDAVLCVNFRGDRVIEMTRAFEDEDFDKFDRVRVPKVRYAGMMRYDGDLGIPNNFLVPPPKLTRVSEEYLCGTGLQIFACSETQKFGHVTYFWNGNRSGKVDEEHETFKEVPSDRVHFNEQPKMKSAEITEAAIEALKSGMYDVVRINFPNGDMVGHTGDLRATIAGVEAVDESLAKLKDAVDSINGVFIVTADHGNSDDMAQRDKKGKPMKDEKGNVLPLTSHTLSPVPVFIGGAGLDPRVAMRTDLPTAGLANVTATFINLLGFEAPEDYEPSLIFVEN

The nature of test [10]: qHTS for Inhibitors of ATXN expression: Validation of Cytotoxic Assay (AID 588349). Summed up: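 HEK293 cells treated with titrated compound for 72 hr at 37 degrees C; viability read as intracellular ATP by CellTiter Glo luminescence.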
Test [11] can be described thus: qHTS for Inhibitors of ATXN expression: Validation (AID 588378). Further: series mostly up to about 57 µM; nearly all actives have a fitted effect of over 75% in size. In short, it runs like this: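 HEK293 cells carrying ATXN2-firefly luciferase reporter, treated with compound 24 h at 37 °C. Viability read first by CellTiter-Fluor (405/525 nm), then reporter expression by Bright-Glo luminescence; controls were a known ATXN2 expression inhibitor and a luciferase inhibitor.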

Each structure is given as a SMILES string. Results filed as inconclusive are left out. Entries that show only a call come without a potency. The source made the active and inactive calls. Unless noted, the call rests on the fitted dose curve; in most records, active means well fitted curve in the direction sought with a large enough effect; inconclusive means small, poorly fitted or top-dose-only effect, or another doubt; inactive means no such curve, though single readings can be large; an effect the other way counts as inactive or inconclusive.

Chain of Phosphoglycerate kinase, glycosomal (Trypanosoma brucei brucei) (P07378 whole entry, looked up): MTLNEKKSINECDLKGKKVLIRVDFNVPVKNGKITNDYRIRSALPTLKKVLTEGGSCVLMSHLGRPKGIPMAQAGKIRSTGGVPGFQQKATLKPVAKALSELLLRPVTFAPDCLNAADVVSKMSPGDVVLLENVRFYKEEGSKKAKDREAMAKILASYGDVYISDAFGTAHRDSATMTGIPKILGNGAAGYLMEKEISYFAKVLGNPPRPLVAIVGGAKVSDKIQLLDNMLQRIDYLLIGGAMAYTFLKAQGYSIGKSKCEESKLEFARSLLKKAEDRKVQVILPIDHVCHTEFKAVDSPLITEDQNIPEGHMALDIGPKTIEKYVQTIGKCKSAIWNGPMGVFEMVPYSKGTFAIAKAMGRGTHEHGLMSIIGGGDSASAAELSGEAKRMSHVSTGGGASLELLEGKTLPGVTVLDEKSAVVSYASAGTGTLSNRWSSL
Chain of Peptidyl-prolyl cis-trans isomerase NIMA-interacting 1 (Homo sapiens) (Q13526 whole entry, looked up): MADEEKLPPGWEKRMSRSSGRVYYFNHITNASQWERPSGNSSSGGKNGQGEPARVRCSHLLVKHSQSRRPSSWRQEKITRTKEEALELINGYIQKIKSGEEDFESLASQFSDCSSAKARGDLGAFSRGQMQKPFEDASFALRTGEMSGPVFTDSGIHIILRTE
Chain of Thyrotropin-releasing hormone receptor (Homo sapiens) (P34981 whole entry, looked up): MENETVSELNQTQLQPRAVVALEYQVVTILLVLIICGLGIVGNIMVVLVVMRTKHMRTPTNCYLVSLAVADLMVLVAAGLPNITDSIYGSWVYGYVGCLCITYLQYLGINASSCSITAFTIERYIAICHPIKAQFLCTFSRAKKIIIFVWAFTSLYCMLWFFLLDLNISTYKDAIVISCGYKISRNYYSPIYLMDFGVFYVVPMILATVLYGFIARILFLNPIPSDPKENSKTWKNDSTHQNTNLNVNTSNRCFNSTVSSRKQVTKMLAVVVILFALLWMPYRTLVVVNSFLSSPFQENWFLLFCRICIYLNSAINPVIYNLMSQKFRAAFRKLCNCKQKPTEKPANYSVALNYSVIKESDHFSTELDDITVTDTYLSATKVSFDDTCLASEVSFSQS

Take `O=C1C(CCS(=O)c2ccccc2)C(=O)N(c2ccccc2)N1c1ccccc1` (stereo unspecified): in [1], the Potency entry was “inactive”.
On the same count and under the same terms, the value for `O=C(NCCc1c[nH]c2ccccc12)c1cccnc1` was “inactive”; that for `Cc1cc(C)cc(OCC2CNC(=O)O2)c1` (stereo unspecified) was “inactive”; that for `Nc1ccc(S(=O)(=O)NCc2ccccc2)cc1` was “inactive”.
Still for that read-out and setting: the value for `Cn1c(=O)c2[nH]c(Br)nc2n(C)c1=O` was “inactive”.
On the same count and under the same terms, the value for `CC[N+](C)(CC)CCOC(=O)C(O)(c1ccccc1)C1CCCCC1` (stereo unspecified) was “inactive”; that for `Cl/C(=C\n1cncn1)c1ccc(Cl)cc1Cl` was “inactive”.
With `c1ccc(CC2=NCCN2)cc1`, in test [1], the Potency result is “inactive”.
Turning to `O=C(CCN1CCN2CCCC2C1)N1c2ccccc2Sc2ccc(Cl)cc21` (stereo unspecified), in test [1], the Potency result is “inactive”.
As to `CC(=O)OCC1=C(C(=O)O)N2C(=O)[C@@H](NC(=O)CSc3ccncc3)[C@H]2SC1`, the activation in test [2] is 0.5% (inactive). Moreover, the call in [3] and in test [4] was inactive.
Consider `NS(=O)(=O)c1ccc(Cl)c(S(N)(=O)=O)c1`, for which the Potency result in test [1] is “inactive”.
Still for that read-out and setting: the value for `O=C(Oc1cccc2cccnc12)c1ccccc1` was “inactive”.
Regarding `CC(=O)NCCCCCC(=O)O`, the Potency entry in test [1] is “inactive”.
The same measure, in the same setting: the value for `OCCOCCN1CCN(C2=Nc3ccccc3Sc3ccccc32)CC1` was “inactive”; that for `Cc1ncc(CO)c(C=O)c1O` was “inactive”; that for `Nc1nc(-c2ccccc2)c(Br)c(=O)[nH]1` was “inactive”.
On the same count and under the same terms, the value for `CC1=C(C(=O)O)N2C(=O)[C@@H](NC(=O)[C@H](N)c3ccccc3)[C@H]2SC1` was “inactive”; that for `CN(C)CCC[C@@]1(c2ccc(F)cc2)OCc2cc(C#N)ccc21` was “inactive”.
The same measure, in the same setting: the value for `NCc1ccccc1Sc1ccccc1CO` was “inactive”.
Turning to `O=C(CCCN1CC=C(n2c(=O)[nH]c3ccccc32)CC1)c1ccc(F)cc1`, the Potency result in test [1] was “inactive”.
On to `CC(=O)Nc1ccc(CC(=O)O)cc1`, for which the Potency result in test [1] was “inactive”.
Consider `CC(C)(C)NC[C@H](O)COc1nsnc1N1CCOCC1`, for which the Potency result in [5] and in [1] was “inactive” throughout. Besides, in test [5], the viability change is 2.77%. The call in [6], in test [7], in [8], in test [9], in [10] and in test [11] was inactive.
As to `CCN1/C(=C/C=C/c2sc3ccccc3[n+]2CC)Sc2ccccc21`, the Potency in test [1] is 44.7 µM (active).
In the case of `CN=C(N)NCCC[C@H](N)C(=O)O`, the Potency result in test [5] and in test [1] was “inactive” throughout. Moreover, the viability change in test [5] was 2.51%. The molecule was classed as inactive in [6], in [7], in [8], in [9], in [10] and in [11].
Turning to `COc1cc(C(=S)N2CCOCC2)ccc1O`, in [1], the Potency result is “inactive”.
The same measure, in the same setting: the value for `C[N+]12CCC(CC1)C(OC(=O)C(O)(c1ccccc1)c1ccccc1)C2` (stereo unspecified) was “inactive”.
Same read-out and setting: the value for `Cc1ccc(S(=O)(=O)NC(=O)NC2CCCC2)cc1` was “inactive”; that for `O=C(O)Cc1csc(-c2ccc(Cl)cc2)n1` was “inactive”.
On the same count and under the same terms, the value for `CCC(C(=O)OCCOCCN(CC)CC)c1ccccc1` (stereo unspecified) was “inactive”.
For the molecule `CCOC(=O)[C@H](CCc1ccccc1)N[C@@H](C)C(=O)N1[C@H](C(=O)O)C[C@H]2CCCC[C@@H]21`, the Potency entry in [5] and in test [1] was “inactive” each time. In addition, the viability change in test [5] was -5.88%. The call in test [6], in test [7], in [8], in test [9], in [10] and in [11] was inactive.
